In PubChem BioAssay (NCI):
The panel holds about 79,000 compounds, 15% with a hit somewhere; the sample as a whole holds those more often. A number with no mark means an inactive call. The source made the active and inactive calls. Cut-off read from the data, not from the text of the source: active = growth inhibition above about 70%; inactive = the rest.

How the values were obtained:
[1] = NCI Yeast Anticancer Drug Screen. Data for the rad50 strain (AID 155);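 note: 0% = growth of vehicle-only cultures of the same strain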; conditions: S. cerevisiae rad50 strain growth inhibition, stronger effect = higher value
Method in brief: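 Inhibition values express reduced yeast growth in compound-treated cultures relative to vehicle-treated controls.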

[2] = NCI Yeast Anticancer Drug Screen. Data for the mec2-1 strain (AID 157); conditions: S. cerevisiae mec2-1 strain, stronger effect = higher value
Method in brief: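 mec2-1 yeast strain, carrying an alteration in DNA damage repair or cell cycle control, was exposed to compounds; growth inhibition was measured relative to vehicle-treated controls.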

[3] = NCI Yeast Anticancer Drug Screen. Data for the sgs1 mgt1 strain (AID 161);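 note: 0% = growth of cultures given vehicle only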; conditions: S. cerevisiae sgs1 mgt1 strain, stronger effect = higher value
Method in brief: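 This yeast growth screen uses a strain with defined DNA-repair lesions; compound-treated growth is compared with vehicle-treated growth.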

[4] = NCI Yeast Anticancer Drug Screen. Data for the cln2 rad14 strain (AID 165);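 note: 0% = growth equal to vehicle treated cultures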; conditions: S. cerevisiae cln2 rad14 strain, stronger effect = higher value
Method in brief: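 Yeast carrying cln2 and rad14 alterations (cell cycle control and DNA damage repair) were exposed to compounds. Growth inhibition was measured against vehicle-treated controls.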

[5] = NCI Yeast Anticancer Drug Screen. Data for the bub3 strain (AID 167); conditions: S. cerevisiae bub3 mutant strain, stronger effect = higher value
Method in brief: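 Steps: expose the mutant yeast strain to compound; grow alongside vehicle-treated cultures; measure growth; express inhibition against the vehicle cultures.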

[6] = NCI Yeast Anticancer Drug Screen. Data for the mlh1 rad18 strain (AID 175); conditions: S. cerevisiae mlh1 rad18 strain growth inhibition, stronger effect = higher value
Method in brief: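 Growth inhibition of the yeast strain was measured after compound exposure and expressed relative to vehicle-treated controls. The strain carries defined defects in DNA damage repair.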

[7] = at 5.0 µM (retest, dose inferred, filed as 0.5)
[8] = at 50.0 µM (retest, dose inferred, filed as 5.0)

| SMILES | growth inhibition [1, 7] | growth inhibition [1, 8] | growth inhibition ([1]; at 50.0 µM) | growth inhibition [2, 7] | growth inhibition [2, 8] | growth inhibition ([2]; at 50.0 µM) | growth inhibition [3, 7] | growth inhibition [3, 8] | growth inhibition ([3]; at 50.0 µM) | growth inhibition [4, 7] | growth inhibition [4, 8] | growth inhibition ([4]; at 50.0 µM) | growth inhibition [5, 7] | growth inhibition [5, 8] | growth inhibition ([5]; at 50.0 µM) | growth inhibition [6, 7] | growth inhibition [6, 8] | growth inhibition ([6]; at 50.0 µM) |
| --- | --- | --- | --- | --- | --- | --- | --- | --- | --- | --- | --- | --- | --- | --- | --- | --- | --- | --- |
| CCOC(=O)C(=O)N1C(C)=C(C(=O)OCC)CC(C(=O)OCC)=C1C | 35% | 44% | -24.6% | 18% | 19% | -26.2% | 30% | 32% | -17.8% | 29% | 18% | -34% | 27% | 25% | -8.45% | 32% | 31% | -44.1% |
| Fc1ccc(C2(CCCN3CCc4[nH]c5cc(F)ccc5c4C3)OCCO2)cc1 | 31% | 97% (active) | 70.2% (active) | 27% | 98% (active) | 79% (active) | 25% | 99% (active) | 84.5% (active) | 18% | 96% (active) | 83.3% (active) | 24% | 98% (active) | 39.5% | 29% | 99% (active) | 91% (active) |
| O.O.O=Cc1cc(Br)cc(Br)c1O.O=Cc1cc(Br)cc(Br)c1O.[Co] | 58% | 99% (active) | 99.2% (active) | 25% | 99% (active) | 96.7% (active) | 37% | 89% (active) | 99% (active) | 15% | 99% (active) | 89.5% (active) | 53% | 99% (active) | 90.5% (active) | 79% (active) | 99% (active) | 99.2% (active) |
| O=C(OC1C2CCC2C2CC21)c1cc([N+](=O)[O-])cc([N+](=O)[O-])c1 (configuration not stated) | -9% | 97% (active) | 10.9% | 4% | 99% (active) | 98.1% (active) | 32% | 99% (active) | 13% | 3% | 98% (active) | 97.8% (active) | 6% | 98% (active) | 62.2% | 42% | 99% (active) | 58.9% |
| COc1cccc(C=O)c1O | 6% | 75% (active) | 74.6% (active) | -3% | 21% | 1.05% | 1% | 29% | 17.5% | 1% | 23% | -23.5% | -6% | 0% | -9.35% | 1% | 66% | 62.5% |
| COC(=O)C1C(c2ccccc2)=N[C@@H](c2ccccc2)[C@H]1C(=O)OC (some centres not stated) | 2% | -3% | 17.4% | 3% | -2% | -2.15% | 9% | 3% | 17.1% | 6% | 7% | 23.2% | 6% | 32% | 3.55% | 1% | 0% | 76.7% (active) |
| COC(=O)/C(=N\NC(=O)c1ccccc1O)C(C#N)c1ccc(Cl)cc1 (configuration not stated) | -4% | 44% | 62.1% | -1% | 65% | 54.8% | 13% | 73% (active) | 68% | -7% | 42% | 43.4% | -3% | 79% (active) | 71.8% (active) | 0% | 60% | 70.6% (active) |
| CCCCCC(/C=N/NC(N)=S)C(O)(C(F)(F)F)C(F)(F)F (configuration not stated) | -21% | 51% | 77.6% (active) | -17% | 47% | 62.4% | -7% | 28% | 73% (active) | -11% | 77% (active) | 61% | -11% | 77% (active) | 35% | -27% | 78% (active) | 67.9% |
| CCCCOC(=O)c1nc(N(CC2CCCCC2)C(=O)NC)sc1NC(=O)NC | -3% | 92% (active) | 10.5% | -3% | 95% (active) | 0.85% | -18% | 97% (active) | 8.7% | -3% | 95% (active) | 1.6% | 0% | 95% (active) | -1.65% | 5% | 96% (active) | 29.2% |
| Cc1ccccc1NC(=O)C(=O)C(C#N)c1c(Cl)cccc1Cl (configuration not stated) | -13% | 15% | -15.6% | 6% | 11% | 17.1% | -2% | 2% | 25.6% | 0% | 10% | -12.1% | -3% | 25% | 14.7% | 2% | 3% | 25.9% |
| CCOC(=O)Cc1csc2[n+]1C(=O)/C(=C\c1cccc(Cl)c1Cl)S2 | 11% | 20% | 69.4% | 0% | 28% | 60% | 1% | 52% | 83.4% (active) | -11% | 32% | 31.8% | -32% | 52% | 75.8% (active) | 14% | 29% | 72.5% (active) |
| CCCCCCCCCCCC(=O)OCC1CO1 (configuration not stated) | -6% | -26% | -11.7% | -13% | -8% | -4.65% | 6% | 1% | 24.6% | 29% | -55% | 34% | 9% | -44% | -6.5% | -16% | 3% | -11.4% |
| CN(C)CCC1(C2=CCCC2)CC/C(=C\c2ccc(Cl)cc2)C1=O (configuration not stated) | 24% | 86% (active) | 94.3% (active) | 28% | 96% (active) | 94.3% (active) | 26% | 97% (active) | 94% (active) | 31% | 97% (active) | 92.3% (active) | 37% | 98% (active) | 92.2% (active) | 33% | 97% (active) | 87.5% (active) |
| CC1(C)[C@@H]2CC[C@]1(C)[C@@H](OC(=O)CSC#N)C2 | 92% (active) | 99% (active) | 99.4% (active) | 74% (active) | 100% (active) | 99.6% (active) | 98% (active) | 100% (active) | 99.3% (active) | 24% | 99% (active) | 98.8% (active) | 95% (active) | 100% (active) | 99.6% (active) | 75% (active) | 99% (active) | 99.2% (active) |
| COc1ccc(-c2cc(C(=O)O)c3cccc(C(F)(F)F)c3n2)cc1 | 15% | 85% (active) | 67.9% | 4% | 83% (active) | 57.6% | 0% | 92% (active) | 72.9% (active) | 22% | 80% (active) | 64.5% | 12% | 78% (active) | 59% | 17% | 96% (active) | 89.7% (active) |
| COc1ccc(NC2Oc3cc4c(cc3C(c3cccc(OC)c3OC)C2C)OCO4)cc1 (configuration not stated) | -24% | 17% | 48% | -13% | -15% | 49.5% | -6% | -1% | 47.9% | -10% | 12% | 41.1% | -32% | 13% | 65.3% | -19% | 9% | 71.3% (active) |
| CCCCCCC[n+]1ccc(C(=O)c2ccccc2)cc1 | 99% (active) | 99% (active) | 99.4% (active) | 100% (active) | 99% (active) | 94.3% (active) | 100% (active) | 100% (active) | 99.5% (active) | 99% (active) | 100% (active) | 80.2% (active) | 99% (active) | 99% (active) | 99.3% (active) | 99% (active) | 99% (active) | 99.5% (active) |
| CC(=O)[O-].[Mn+3].[O-]c1ccc(Cl)cc1C=NCCN=Cc1cc(Cl)ccc1[O-] | -2% | 92% (active) | 98.8% (active) | -3% | 66% | 98.5% (active) | 6% | 87% (active) | 98.6% (active) | 8% | 89% (active) | 89.2% (active) | 16% | 98% (active) | 98.2% (active) | -1% | 93% (active) | 98.6% (active) |
| CCCC1CCCC1(CC(=O)c1ccccc1)C(=O)O (configuration not stated) | 21% | 52% | 70.3% (active) | 19% | 46% | 64.8% | 25% | 47% | 81.7% (active) | 24% | 54% | 82.3% (active) | 63% | 76% (active) | 90.2% (active) | 47% | 72% (active) | 82.5% (active) |
